Experimental data reported in the supplement of paper PMC11417369.
In all, about 25,000 sequences were measured (“ln(normalized median fluorescence intensity)”: median about 9.7, highest 2% from about 11 on). The list comes from a sample in which the highest values are over-represented; it also holds similar and randomly drawn sequences.

test system: PfAP2-HC AP2 domain (GST-tagged); test: gcPBM binding intensity (ln(normalized median fluorescence intensity)); higher = stronger DNA binding
Summary of the method: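 Alexa488 anti-GST antibody, scanned at 488 nm, detected GST-tagged P. falciparum DNA-binding domains that had been expressed in E. coli and incubated for 1 h on an Agilent 4 × 180k array. The array carried primer-extended double-stranded 36-bp intergenic genomic probes and negative controls. Binding intensity is the highest Masliner-normalised natural-log median intensity across replicate spots of either orientation of each probe.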

Sequence	gcPBM binding intensity (ln)
ATATACTATTATGTGTGTACATAATAATTTATTATA [XGTACX_site3776]	9.75
TTTTTCATAAATATATGTACATATATTTTATATAAC [XGTACX_site3402]	9.66
TATATATATATATATACACACACACTAATAAAAAAA [CACACA_site8426]	11
TTTATTAATAGACACACACACACACGCAAAATAAAA [CACACA_site6255]	11.2
CATATAAAAGGACACACACACACATATATATATATA [CACACA_site4674]	11.6
AAAAAAAAAAAAAAAAGTACAAATTTAAAAATGTGT [XGTACX_site112]	9.44
TATATATACATATACACACACACACCCATATATATA [CACACA_site2246]	11.1
TTTTTATTTGGTTGTGTACACATATATATATATATA [CACACA_site5844]	9.84
AAAGCACGCAAGAATACACACAAATATTATAAAAAA [CACACA_site6206]	10.1
ATATTTTTTTCATAGACACACACAATATATCTGTTT [CACACA_site8993]	10.1
TGAACACCCACAAATACACACAAAAAAAATAAATAA [CACACA_site248]	10.6
TAATTATGCAGACACACACACACACCCAACTAAAAA [CACACA_site2569]	10.4
CAAAAGGATAGGCACACACACACACCCATATATATA [CACACA_site2199]	11.1
AGAAGGTAAAAACACACACACACATACAAAAAAAAA [CACACA_site3767]	10.7
CACAAAAATAGACACACACACATATAAATAAATATA [CACACA_site6598]	10.4
AAAAAAAAAAAATACACACACATAAAAAAAAAAATA [CACACA_site1858]	10.9
ACCATATAAATAAACACACACACACGGATATAAATA [CACACA_site7157]	10.6
TATACATACATACATACACACACACCGATATATATA [CACACA_site7896]	10.2
ACACGCACATATATATAAATATATATATATATAAAT [CACACA_negctrl_site1781]	10.1
CCCTTTTTTTTTTAATGTACATATAATTATATATTT [XGTACX_site8568]	9.88
TATTTTGTCATAGAACGTACTTATAAATATTTTTTT [XGTACX_site8424]	9.5
TATATTATTCATTAAGCACACATTATTTTTATAATA [CACACA_site6056]	9.69

Sequence	gcPBM binding intensity (ln)
AGTAAAAGAAAGCACACACACATGTATATAGGTATG [CACACA_site7759]	10.9
TATGTTTTTCGGTATGCATGCATATGCTTAATAATA [TGCATGCA_site184]	9.55
TAAAGTATTACAACCACACACACACCGATATATTAT [CACACA_site9382]	10.8
CAAACATATTAATGTACACACACCCACCCACAAACA [CACACA_site2752]	10.4
ATAGATATAACATATGCATGTAAAATATAACCACTC [TGCATGCA_site60]	9.97
ATTATCAAAAAAAAAAAAAAAAAAAAAAAAAAAAAA [CACACA_negctrl_site1118]	8.87
ACAACAAAAATAAGCACACACAAATATACATACATA [CACACA_site7664]	11.3
AGGAAGGAAATAAATCAACACACATATATTATATAT [CACACA_site8678]	9.87
AAATAAAATACATATAAACACACATATAAACCAACA [CACACA_site8789]	10.2
ATAAATAAAAAACACACACACACACCCAAAAAAAAA [CACACA_site2624]	10.7
AAAAAAAAAAAACACACACACACACTAATATATAAA [CACACA_site8302]	10.9
TAATAAAATAATATCACACATATTTATATATATTAT [CACACA_site5814]	9.61
CAGGCACTAATAAACACACACATATAAATATAAATA [CACACA_site6320]	10.1
CAAATACATGGACACACACACATATACAGATATATA [CACACA_site5854]	10.9
CTAAAATACGGACACACACACACATATATATATATA [CACACA_site6138]	11.4
CTCCATATGAAACACACACACAAATGAAAAAAATAT [CACACA_site3018]	11
ATATGATTTCACAAGACACACACATACAAATTTATA [CACACA_site9296]	10.1
TATATAGGTATATATACACACAACGGTTATAAATAT [CACACA_site4759]	9.94
ATAAATATGGAGCACACACACATAAACATACCTATA [CACACA_site6336]	10.8
ATATATATTTATATATGTACATATTTTTGTGTATTT [XGTACX_site1183]	9.93
TATACATATATATACACACACACATATATATATATA [CACACA_site1299]	10.1
TGTTAATTATAAATTTGTACTTATTTTTACAAAATA [XGTACX_site6598]	9.48

Sequence	gcPBM binding intensity (ln)
AAAAAAAAAAAAAAAAGTACTAATTGAATATTAAAC [XGTACX_site3383]	9.44
CACGCATACGGACACACACACACACCGATATATATA [CACACA_site4521]	11
TTGGCATACAGACACACACACACACGCCCACATATA [CACACA_site6425]	10.7
GAAATAGAGAGACACACACACATATATTTATGTATT [CACACA_site7794]	10.4
AACACCCACAGACACACACACAAAAATGATTAAAAA [CACACA_site2433]	10.9
AAAATATGTATGTAAAGTACTAATATACAAATTTTT [XGTACX_site5186]	9.62
CATTTGCACCCGCACACACACATAAAAAGAAAAATA [CACACA_site4350]	11.1
AAAAACCATTGGCACACACACATAATATATAATATA [CACACA_site4903]	11.4
GTTATAAATAAATATACACACATATATAAAATACAT [CACACA_site7146]	9.97
ATAATATATGAAAAAACGATTTTTTCATTTTAAATA [XGTACX_negctrl_site146]	9.51
GGTGATAATAAGCATACACACACACCCAAAAAAAAA [CACACA_site8137]	10.2
AATACATAATAACATGTACACACATTCTTCTATAAA [CACACA_site9344]	9.82
ATTGTCAAAACACGCACACACATATACATAATAACA [CACACA_site1742]	11.1
AATAAAAAAAAATGCACACATATATATATATATATA [CACACA_site2421]	9.71
CTTATATTAAGTATTACACACATATATATAAATGCA [CACACA_site4581]	9.65
AATAGTAAAAGATATACACACACCAAAAAATAGAAT [CACACA_site2289]	11.6
TCCTTATTTATATAATGTACTTTTTTTTTTCATTTT [XGTACX_site4275]	9.64
AGATAGCTATTAAAAAGTACAAAAAAATATATATAT [XGTACX_site6289]	9.71
TATTTATTTATTTATGCATGCATGAATAATTTTTAC [TGCATGCA_site31]	9.62
TTTTATGCATGTGAAGTGCAAAATAAAAAATAAAAT [GTGCAC_site9612]	9.56
